From PubChem BioAssay (NCI) come the findings set out here.

About 79,000 compounds went through this panel and 15% of them were active in at least one assay; those are over-represented in the sample as a whole. A number with no mark means an inactive call. The source made the active and inactive calls. No stated cut-off is given here; in the data, active means growth inhibition above about 70%; inactive means the rest.

Test [1] can be described thus: NCI Yeast Anticancer Drug Screen. Data for the rad50 strain (AID 155).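 Further: 0% = growth of vehicle-only cultures of the same strain.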 As to conditions: S. cerevisiae rad50 strain growth inhibition, active compounds read high. Put shortly: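 Relative growth inhibition (compound vs vehicle) was measured in yeast with a defined repair-gene alteration.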
Test [2] is described as follows: NCI Yeast Anticancer Drug Screen. Data for the mec2-1 strain (AID 157). As to conditions: S. cerevisiae mec2-1 strain, active compounds read high. The method in brief:
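Each compound was tested on mec2-1 yeast, a strain altered in DNA damage repair or cell cycle control. Growth inhibition is reported relative to vehicle.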

Test [3] in a line: NCI Yeast Anticancer Drug Screen. Data for the sgs1 mgt1 strain (AID 161).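 Further: 0% = growth of cultures given vehicle only.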 The settings on record: S. cerevisiae sgs1 mgt1 strain, active compounds read high. The method in brief:
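Mutant yeast exposed to compound; growth scored against vehicle-only wells.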

Test [4] can be described thus: NCI Yeast Anticancer Drug Screen. Data for the cln2 rad14 strain (AID 165).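 Further: 0% = growth equal to vehicle treated cultures.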 As to conditions: S. cerevisiae cln2 rad14 strain, active compounds read high. The method in brief:
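Test compounds were added to cln2 rad14 yeast cultures; inhibition of growth was then determined by comparison with vehicle treatment.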

Test [5] can be described thus: NCI Yeast Anticancer Drug Screen. Data for the bub3 strain (AID 167). The settings on record: S. cerevisiae bub3 mutant strain, active compounds read high. The method in brief: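 Screening used yeast with an engineered genetic alteration affecting cell cycle control. Compound-exposed cultures were compared with vehicle cultures, and reduced growth was taken as inhibition.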

A short description of test [6]: NCI Yeast Anticancer Drug Screen. Data for the mlh1 rad18 strain (AID 175). As to conditions: S. cerevisiae mlh1 rad18 strain growth inhibition, active compounds read high. The method in brief:
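Inhibition values reflect reduced growth of mutant yeast versus vehicle-treated controls following compound exposure; the mutations affect DNA damage repair.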

The mark [7] stands for this setting: at 5.0 µM (retest, dose inferred, filed as 0.5).
[8] abbreviates: at 50.0 µM (retest, dose inferred, filed as 5.0).

On to `CCCC(O)C[N+](=O)[O-]` (stereo not given), for which the growth inhibition in test [1] (setting [7]) was 6%; in test [1] (setting [8]), 71% (active); in test [1] (at 50.0 µM), 48.2%; in test [2] (setting [7]), -1%; in test [2] (setting [8]) it was 6%; in test [2] (at 50.0 µM), 13.2%. The growth inhibition in test [3] (setting [7]) was -2%; in test [3] (setting [8]), 9%; in test [3] (at 50.0 µM) it was 15.2%; in test [4] (setting [7]) it was -1%; in test [4] (setting [8]), 1%; in test [4] (at 50.0 µM) it was 4.5%. Moreover, the growth inhibition in test [5] (setting [7]) was -1%; in test [5] (setting [8]) it was 4%; in test [5] (at 50.0 µM), 13.5%; in test [6] (setting [7]), 0%; in test [6] (setting [8]), 14%; in test [6] (at 50.0 µM), 11.8%.

For the compound `CC(=O)c1ccc(Br)cc1NC1=CC(=O)c2ncccc2C1=O`, the growth inhibition in test [1] (setting [7]) is 95% (active); in test [1] (setting [8]), 95% (active); in test [1] (at 50.0 µM), 86.7% (active); in test [2] (setting [7]) it was 88% (active); in test [2] (setting [8]), 94% (active); in test [2] (at 50.0 µM), 91.2% (active). Further, the growth inhibition in test [3] (setting [7]) was 81% (active); in test [3] (setting [8]), 96% (active); in test [3] (at 50.0 µM), 88.8% (active); in test [4] (setting [7]), 77% (active); in test [4] (setting [8]), 90% (active); in test [4] (at 50.0 µM), 88.3% (active). Moreover, the growth inhibition in test [5] (setting [7]) was 83% (active); in test [5] (setting [8]), 95% (active); in test [5] (at 50.0 µM), 89.7% (active); in test [6] (setting [7]), 87% (active); in test [6] (setting [8]) it was 95% (active); in test [6] (at 50.0 µM), 87.3% (active).

As for `O=C(CBr)c1ccc2cc(Br)c3ccccc3c2c1`, the growth inhibition was 55% in test [1] (setting [7]); 94% (active) in test [1] (setting [8]); 64% in test [1] (at 50.0 µM); 84% (active) in test [2] (setting [7]); 96% (active) in test [2] (setting [8]); 44% in test [2] (at 50.0 µM). The growth inhibition in test [3] (setting [7]) is 98% (active); in test [3] (setting [8]), 95% (active); in test [3] (at 50.0 µM), 68.5%; in test [4] (setting [7]) it was 16%; in test [4] (setting [8]) it was 92% (active); in test [4] (at 50.0 µM), 46.1%. Besides, the growth inhibition in test [5] (setting [7]) is 81% (active); in test [5] (setting [8]) it was 94% (active); in test [5] (at 50.0 µM), 41.1%; in test [6] (setting [7]), 83% (active); in test [6] (setting [8]), 95% (active); in test [6] (at 50.0 µM) it was 61%.

In the case of `CN(C)c1ccc(C(c2cc3c(cc2O)OCO3)N2CCCCC2)cc1` (stereo not given), the growth inhibition was 3% in test [1] (setting [7]); 86% (active) in test [1] (setting [8]); 99.3% (active) in test [1] (at 50.0 µM); -4% in test [2] (setting [7]); 98% (active) in test [2] (setting [8]); 99.5% (active) in test [2] (at 50.0 µM). The growth inhibition is 8% in test [3] (setting [7]); 88% (active) in test [3] (setting [8]); 99.5% (active) in test [3] (at 50.0 µM); -1% in test [4] (setting [7]); 70% (active) in test [4] (setting [8]); 98.3% (active) in test [4] (at 50.0 µM). In addition, the growth inhibition in test [5] (setting [7]) is -5%; in test [5] (setting [8]) it was 97% (active); in test [5] (at 50.0 µM) it was 99.3% (active); in test [6] (setting [7]), -8%; in test [6] (setting [8]) it was 97% (active); in test [6] (at 50.0 µM), 99.3% (active).

As to `O=C(c1cccc(Cl)c1)c1ccc2ccccc2c1C(=O)O`, the growth inhibition in test [1] (setting [7]) is 10%; in test [1] (setting [8]) it was 1%; in test [1] (at 50.0 µM), 12.3%; in test [2] (setting [7]) it was -8%; in test [2] (setting [8]), 0%; in test [2] (at 50.0 µM), 45.9%. In addition, the growth inhibition is -1% in test [3] (setting [7]); 1% in test [3] (setting [8]); 0.7% in test [3] (at 50.0 µM); -3% in test [4] (setting [7]); -1% in test [4] (setting [8]); 5.6% in test [4] (at 50.0 µM). Also, the growth inhibition was -6% in test [5] (setting [7]); 1% in test [5] (setting [8]); -1.5% in test [5] (at 50.0 µM); -6% in test [6] (setting [7]); 5% in test [6] (setting [8]); 5.75% in test [6] (at 50.0 µM).

Take `CCCCNCCCCCCCCCCCl`: the growth inhibition is 47% in test [1] (setting [7]); 98% (active) in test [1] (setting [8]); 99% (active) in test [1] (at 50.0 µM); 65% in test [2] (setting [7]); 99% (active) in test [2] (setting [8]); 96.5% (active) in test [2] (at 50.0 µM). The growth inhibition is 79% (active) in test [3] (setting [7]); 99% (active) in test [3] (setting [8]); 98.8% (active) in test [3] (at 50.0 µM); 60% in test [4] (setting [7]); 98% (active) in test [4] (setting [8]); 64.8% in test [4] (at 50.0 µM). Further, the growth inhibition in test [5] (setting [7]) was 56%; in test [5] (setting [8]), 99% (active); in test [5] (at 50.0 µM), 97.2% (active); in test [6] (setting [7]), 84% (active); in test [6] (setting [8]), 99% (active); in test [6] (at 50.0 µM), 98% (active).

For `Cc1c(N)cc(I)cc1[N+](=O)[O-]`, the growth inhibition in test [1] (setting [7]) was 2%; in test [1] (setting [8]) it was 12%; in test [1] (at 50.0 µM), -4.65%; in test [2] (setting [7]), 9%; in test [2] (setting [8]), 7%; in test [2] (at 50.0 µM), 4.2%. Besides, the growth inhibition is 0% in test [3] (setting [7]); 63% in test [3] (setting [8]); 12.8% in test [3] (at 50.0 µM); 6% in test [4] (setting [7]); -11% in test [4] (setting [8]); -32.7% in test [4] (at 50.0 µM). The growth inhibition is -8% in test [5] (setting [7]); 2% in test [5] (setting [8]); 56.8% in test [5] (at 50.0 µM); -5% in test [6] (setting [7]); 10% in test [6] (setting [8]); 13.8% in test [6] (at 50.0 µM).

In the case of `CN(C)COC(=S)SCN(C)C`, the growth inhibition was 98% (active) in test [1] (setting [7]); 98% (active) in test [1] (setting [8]); 51.4% in test [1] (at 50.0 µM); 96% (active) in test [2] (setting [7]); 99% (active) in test [2] (setting [8]); 54.1% in test [2] (at 50.0 µM). The growth inhibition is 99% (active) in test [3] (setting [7]); 99% (active) in test [3] (setting [8]); 60.2% in test [3] (at 50.0 µM); 93% (active) in test [4] (setting [7]); 99% (active) in test [4] (setting [8]); 52.9% in test [4] (at 50.0 µM). In addition, the growth inhibition in test [5] (setting [7]) is 96% (active); in test [5] (setting [8]), 99% (active); in test [5] (at 50.0 µM), 98.3% (active); in test [6] (setting [7]), 96% (active); in test [6] (setting [8]), 99% (active); in test [6] (at 50.0 µM), 98.2% (active).

Regarding `O=C(Nc1ccc(F)cc1)ON=C1CCCCC1`, the growth inhibition in test [1] (setting [7]) is 56%; in test [1] (setting [8]), 99% (active); in test [1] (at 50.0 µM) it was 90.2% (active); in test [2] (setting [7]) it was 46%; in test [2] (setting [8]), 100% (active); in test [2] (at 50.0 µM) it was 92.3% (active). Besides, the growth inhibition in test [3] (setting [7]) was 56%; in test [3] (setting [8]), 99% (active); in test [3] (at 50.0 µM) it was 91.5% (active); in test [4] (setting [7]), 33%; in test [4] (setting [8]) it was 99% (active); in test [4] (at 50.0 µM), 90.8% (active). Besides, the growth inhibition in test [5] (setting [7]) was 45%; in test [5] (setting [8]) it was 66%; in test [5] (at 50.0 µM), 91.1% (active); in test [6] (setting [7]), 69%; in test [6] (setting [8]), 99% (active); in test [6] (at 50.0 µM), 90.4% (active).

With `CCN(CC)CC(O)CNc1ccc(C)c2sc3ccccc3c(=O)c12` (stereo not given), the growth inhibition in test [1] (setting [7]) is 12%; in test [1] (setting [8]) it was 99% (active); in test [1] (at 50.0 µM), 99.8% (active); in test [2] (setting [7]), 7%; in test [2] (setting [8]) it was 99% (active); in test [2] (at 50.0 µM) it was 99.8% (active). Moreover, the growth inhibition in test [3] (setting [7]) is 28%; in test [3] (setting [8]), 100% (active); in test [3] (at 50.0 µM), 95.2% (active); in test [4] (setting [7]), 12%; in test [4] (setting [8]), 99% (active); in test [4] (at 50.0 µM), 99.5% (active). Also, the growth inhibition is 10% in test [5] (setting [7]); 99% (active) in test [5] (setting [8]); 99.5% (active) in test [5] (at 50.0 µM); 14% in test [6] (setting [7]); 99% (active) in test [6] (setting [8]); 99.8% (active) in test [6] (at 50.0 µM).
